High-throughput results (PubChem)
NOD2 RIPK2 PPI = NOD2-RIPK2 protein interaction inhibition | O43353 | CHO BLA complementation NOD2-RIPK2, CCF4 ratio | inhibition, % at 4.98 µM | actives 0.38% (n = 360,000) | AID 624267; in the data active means inhibition above about 21%
m5-HT2A agonist = mouse HTR2A agonism via beta-arrestin recruitment. P35363. actives 0.66% (n = 360,000). activation, % at 7.6 µM. CHO-K1 mHTR2A beta-arrestin complementation, luminescence; percent of 30 µM serotonin response;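 active means activation above a run cutoff, the mean activation of all tested compounds plus 3 SD, cut at about 14% in these data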
TMEM16A inh = blocks the mouse calcium-activated chloride channel TMEM16A. Q8BHY3. HEK293 TMEM16A/YFP iodide influx fluorescence, ionomycin. normalized B-score (activity score, 25-100; higher = stronger inhibition) at 10 µM. actives 1.2% (n = 310,000);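 active means ratio plate-corrected score three or more library SD toward inhibition, starting fluorescence score within five deviations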;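 further: score derived from kinetic fluorescence span divided by baseline fluorescence per well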
TLR4 MyD88 comp = blocks binding of human TLR4 to MyD88. actives 0.18% (n = 200,000). inhibition, % at 8.4 µM. HeLa CL3-4 TLR4/MyD88 BLA complementation, FRET ratio. AID 861; in the data active means inhibition above about 25%
TLR9-MyD88 inh = TLR9-MyD88 interaction inhibition; actives 0.21% (n = 340,000); CHO BLA complementation TLR9-MyD88, CCF4 FRET ratio; AID 504734; inhibition, % at 4.98 µM; Q9NR96+Q99836;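 active means inhibition above the mean over all tested compounds plus 3 SD, cut at about 21% in these data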
TMEM16A act = mouse TMEM16A channel activation, primary screen; B-score at 10 µM; Q8BHY3; HEK293 TMEM16A/YFP-H148Q/I152L, iodide quench fluorescence; active compounds read low; actives 0.3% (n = 340,000); AID 623877;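 active means fluorescence-ratio B-score plate-corrected deviation score at least 3 library SD below zero, with starting fluorescence score within 5 deviations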;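 further: channel opened by trigger with iodide after compound preincubation; score built on the fluorescence ratio of max minus min over baseline; more negative score means more quench and so TMEM16A activation or potentiation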
TMEM16A reconf = reconfirmed blocker of mouse TMEM16A calcium-activated chloride channel; shares compounds with TMEM16A inh; inhibition, % at 10 µM; actives 39% (n = 2,300); HEK293 TMEM16A/YFP-H148Q, iodide quench fluorescence; ionomycin added to raise cell calcium;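 active means mean duplicate percent inhibition, scaled so buffer wells are 0 and the reference blocker 100, over three buffer SD above buffer mean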
TMEM16A Ca cntr = calcium mobilization counter-screen hit for TMEM16A inhibitor series; calcium response (% of ionomycin), % at 10 µM; TMEM16A/YFP HEK293, Fluo4 calcium mobilization; actives 2% (n = 2,300); shares compounds with TMEM16A inh;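 active means duplicate-averaged calcium signal over 20% of the ionomycin maximum, relative to buffer baseline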;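 further: each well's signal is peak minus trough fluorescence divided by its pre-addition baseline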
YFP-HEK293 quench = parental YFP-HEK293 iodide quench counter-screen activity | ionomycin | AID 652233 | YFP ratio F(max-min)/F0 at 10 µM | 2,300 tested, under 10 active | shares compounds with TMEM16A inh;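 active means yellow fluorescent protein signal ratio exceeding the buffer control mean by over 5 SD of those controls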;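 further: ratio is mean of duplicate wells from kinetic YFP trace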
ClC-1 inh = rat ClC-1 inhibition, TMEM16A specificity screen; shares compounds with TMEM16A inh; CHO ClC-1-YFP, iodide influx fluorescence quench; iodide control reads 0, buffer control 100; ratio percent, % at 10 µM; 2,300 tested, under 10 active; AID 652236;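 active means duplicate-mean ratio percent above the mean of iodide-only control wells, which defines zero, plus 5 of their SD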;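 further: higher percent means stronger block of ClC-1 iodide influx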
Large screens that a line does not name were inactive (follow-up assays come after a bar, where shown). This is a sample that favours compounds with a hit; in the whole collection about 2.4% have one here.

CCc1ccc(C(=O)Nc2ccc(OC)c(S(=O)(=O)N3CCCCC3)c2)cc1	none (no result: TMEM16A inh, TLR4 MyD88 comp)
CC(C)CCSc1nnc(N)s1	none (no result: TLR4 MyD88 comp)
CSc1ccc(CN(C)C(=O)c2ccc(S(=O)(=O)Nc3ccccc3)cc2)cc1	TMEM16A inh 25 (no result: TLR4 MyD88 comp) | TMEM16A reconf inactive | TMEM16A Ca cntr inactive | YFP-HEK293 quench inactive | ClC-1 inh inactive
COc1cccc(Nc2nc(NCC3CCCO3)c3ccccc3n2)c1 (configuration not stated)	TMEM16A inh 100 | TMEM16A reconf 44% | TMEM16A Ca cntr inactive | YFP-HEK293 quench inactive | ClC-1 inh inactive
CCOC(=O)c1nnn(-c2nonc2-n2cccc2)c1CN1CCC(C)CC1	TMEM16A inh 100 (no result: TMEM16A act) | TMEM16A reconf 18% | TMEM16A Ca cntr inactive | YFP-HEK293 quench inactive | ClC-1 inh inactive
CCO[C@@H]1OC(C(=O)O)=C[C@H](c2coc3ccccc3c2=O)[C@H]1CCCO	none
Cc1ccc(C(=O)CSc2nc(C(C)C)nc3ccccc23)cc1	TMEM16A inh 100 | TMEM16A reconf inactive | TMEM16A Ca cntr inactive | YFP-HEK293 quench inactive | ClC-1 inh inactive
O=C(COCc1nc2ccccc2c(=O)[nH]1)NC1CCCC1	TMEM16A inh 100 | TMEM16A reconf inactive | TMEM16A Ca cntr inactive | YFP-HEK293 quench inactive | ClC-1 inh inactive
COc1ccc(-c2nnn(CC(=O)N(CC(=O)NC3CCCC3)Cc3cccs3)n2)cc1OC	none
CCOC(=O)C1CCN(c2c(NCCN3CCCCC3C)c(=O)c2=O)CC1 (configuration not stated)	TMEM16A inh 100 | TMEM16A reconf inactive | TMEM16A Ca cntr inactive | YFP-HEK293 quench inactive | ClC-1 inh inactive
O=C(C=Cc1ccccc1)c1ccc([N+](=O)[O-])cc1	none (no result: TMEM16A inh, TLR4 MyD88 comp)
CC(C)c1ccc(OCC(=O)Nc2ccncc2)cc1	TMEM16A inh 25 (no result: TLR4 MyD88 comp) | TMEM16A reconf inactive | TMEM16A Ca cntr inactive | YFP-HEK293 quench inactive | ClC-1 inh inactive
COc1ccc(S(=O)(=O)N2CCOCC2)cc1C(=O)NC1CCCCCC1	none (no result: TMEM16A inh, TLR4 MyD88 comp)
COc1ccc(CN2CCC(C(=O)Nc3ccc(Oc4ccccc4)nc3)CC2)cc1F	TMEM16A inh 25 (no result: TLR4 MyD88 comp) | TMEM16A reconf inactive | TMEM16A Ca cntr inactive | YFP-HEK293 quench inactive | ClC-1 inh inactive
Cc1ccc(OCC(=O)Nc2ccncc2)c(C)c1	TMEM16A inh 25 (no result: TLR4 MyD88 comp) | TMEM16A reconf inactive | TMEM16A Ca cntr inactive | YFP-HEK293 quench inactive | ClC-1 inh inactive
Cc1cc(-c2csc(NC(=O)c3ccc(=O)[nH]c3)n2)c(C)n1Cc1ccccc1	none
COc1ccc(N2CCN(c3ncnc4c3nnn4Cc3ccccc3Cl)CC2)cc1	none
CCc1cc2c(-c3ccccc3)cc(=O)oc2cc1OC(C)C(C)=O (configuration not stated)	none (no result: TLR4 MyD88 comp)
Cc1cc(C)c(S(=O)(=O)Nc2ccc3c4c(cccc24)CC3)c(C)c1	TMEM16A inh 100 | TMEM16A reconf inactive | TMEM16A Ca cntr inactive | YFP-HEK293 quench inactive | ClC-1 inh inactive
Cn1c(SCC(=O)Nc2ccc3c(c2)n(C)c(=O)n3C)nnc1-c1ccncc1	none (no result: TLR4 MyD88 comp) | TMEM16A reconf inactive | TMEM16A Ca cntr inactive | YFP-HEK293 quench inactive | ClC-1 inh inactive
O=c1[nH]cc(CN2CCOCC2)c(=O)[nH]1	none (no result: TMEM16A inh, TLR4 MyD88 comp)
N#Cc1cc2c(nc1SCC1COc3ccccc3O1)CCC2 (configuration not stated)	none
Oc1ccc(Br)cc1/C=N/NC(=S)NCCc1ccccc1	none (no result: TLR4 MyD88 comp)
CCN1CCC(NCCc2ccc(F)cc2)CC1	none (no result: TLR4 MyD88 comp)
COc1cc(F)ccc1CN1CCC(C(=O)Nc2ccc(Oc3ccccc3)nc2)CC1	none (no result: TLR4 MyD88 comp)
CCOC(=O)c1c(C)oc2c1cc(NS(=O)(=O)c1ccc(C(=O)O)cc1)c1ccccc12	none (no result: TLR4 MyD88 comp)
CSc1ccc(CN(C)C(=O)c2ccc(S(=O)(=O)Nc3c(C)n(C)n(-c4ccccc4)c3=O)cc2)cc1	none (no result: TMEM16A inh, TLR4 MyD88 comp)
NC(=S)N=Nc1c(O)n(Cc2ccc(F)cc2)c2ccccc12	none
CN(CC(=O)Nc1cccc(S(=O)(=O)N2CCCCC2)c1)Cc1ccc(F)cc1	none (no result: TMEM16A inh, TLR4 MyD88 comp)
COc1ccc(C(=O)/C=C/c2cn(CC(O)CN3CCN(C)CC3)c3ccccc23)cc1OC (configuration not stated)	none (no result: TLR4 MyD88 comp) | TMEM16A reconf inactive | TMEM16A Ca cntr inactive | YFP-HEK293 quench inactive | ClC-1 inh inactive
CCCCOc1ccc(C(=O)OCC(=O)N2CCCCCC2)cc1	none (no result: TMEM16A inh, TLR4 MyD88 comp)
CC1=C(C(=O)OCc2ccccc2)C(c2ccc(-c3ccccc3)cc2)NC(=O)N1CCCCCC(=O)O (configuration not stated)	TMEM16A inh 100 | TMEM16A reconf 31% | TMEM16A Ca cntr inactive | YFP-HEK293 quench inactive | ClC-1 inh inactive
Clc1ccc(CCNc2ncnc3nc[nH]c23)cc1	TMEM16A inh 100 | TMEM16A reconf 36% | TMEM16A Ca cntr inactive | YFP-HEK293 quench inactive | ClC-1 inh inactive
CSc1ccccc1C(=O)NC1CCCc2ccccc21 (configuration not stated)	none (no result: TLR4 MyD88 comp)
Cc1nonc1C(=O)N/N=C/c1ccc(O)c(O)c1	none
Cc1nc2c(cc(Oc3ccc(S(=O)(=O)N4CCOCC4)cn3)c3ccsc32)s1	TMEM16A inh 25 | TMEM16A reconf inactive | TMEM16A Ca cntr inactive | YFP-HEK293 quench inactive | ClC-1 inh inactive
COc1cc(C(=O)NCCC2=CCCCC2)cc(OC)c1OC	none
COc1cc(/C=N/NC(=O)c2nonc2C)ccc1O	none | TMEM16A reconf inactive | TMEM16A Ca cntr inactive | YFP-HEK293 quench inactive | ClC-1 inh inactive
COC(=O)CNC(c1ccccc1)c1cc(Br)ccc1NC(=O)OCc1ccccc1 (configuration not stated)	none | TMEM16A reconf inactive | TMEM16A Ca cntr inactive | YFP-HEK293 quench inactive | ClC-1 inh inactive
COc1cccc(-c2cc3onc(-c4ccccc4)c3c(=O)n2C)c1	TMEM16A inh 25 (no result: TLR4 MyD88 comp) | TMEM16A reconf inactive | TMEM16A Ca cntr inactive | YFP-HEK293 quench inactive | ClC-1 inh inactive
O=C(Nc1ccc(Cl)cc1)c1cccs1	TMEM16A inh 25 | TMEM16A reconf inactive | TMEM16A Ca cntr inactive | YFP-HEK293 quench inactive | ClC-1 inh inactive
O=C(Nc1nnc(C(F)(F)F)s1)C1COc2ccccc2O1 (configuration not stated)	TMEM16A inh 100 | TMEM16A reconf 29.5% | TMEM16A Ca cntr inactive | YFP-HEK293 quench inactive | ClC-1 inh inactive
Cc1ccc(C2=NN(CC(=O)O)C(=O)CC2)cc1	none (no result: TLR4 MyD88 comp)
Cc1ccc(C(=O)Nc2ccc(C(=O)N3CCCCC3)cc2)cc1	none
